Results reported in PubChem BioAssay (Tox21).
Where “and” joins values, the source holds several entries; their conditions need not be identical. Equal entries are not always repeated. Inconclusive results are not listed. Calls of active or inactive are those of the source. Unless noted, the call rests on the fitted dose curve; in most records, active means well fitted curve in the direction sought with a large enough effect in the repeat runs; inconclusive means weak or mixed curves; inactive means no such curve, though single readings can be large; an effect the other way counts as inactive or inconclusive.

Assays:
[1] = qHTS assay to identify small molecule agonists of the hypoxia (HIF-1) signaling pathway - cell viability counter screen (AID 1224844; calls by dose curve; further: nearly all actives have a fitted effect of over 50% in size; further: potency means the concentration at half of the fitted maximal effect); settings: HRE-bla ME-180 viability, CellTiter-Glo luminescence, 17 h; series mostly up to 76.8 µM
How it was run: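 Multiplexed with the HRE beta-lactamase assay, this viability read used CellTiter-Glo luminescence (30 min, RT) on HRE-bla ME-180 cells treated 17 hrs with compounds in 0.5% dialyzed FBS medium.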

[2] = qHTS assay to identify small molecule agonists of H2AX (AID 1224845; active means well fitted activation curve with a large enough effect in the signal ratio in the repeat runs, not every such curve was filed as active; the % refers to the signal ratio); settings: CHO-K1 phospho-H2AX Ser139 HTRF, 3 h; series mostly up to 154 µM
How it was run: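 Wild-type CHO-K1 cells, plated overnight, exposed 3hr at 37C to 15 concentrations (0.76% DMSO final). Lysed, then HTRF anti-pH2AX (S139) cryptate and anti-H2AX-d2 antibodies, 24 hr room temperature; 665/620 nm emission read.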

[3] = qHTS assay to identify small molecule agonists of the hypoxia (HIF-1) signaling pathway (AID 1224846; active means well fitted activation curve with a large enough effect in the signal ratio in the repeat runs, not every such curve was filed as active; the % refers to the signal ratio); settings: HRE-bla ME-180 cells, beta-lactamase ratio, 17 h; series mostly up to 76.8 µM
How it was run: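 Hypoxia-pathway activation was scored as increased beta-lactamase from an HRE-controlled reporter in ME-180 cells; plated at 2,000 cells per well with 0.5% dialyzed FBS, they were exposed 17 hrs to compounds and then given CCF4-AM.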

[4] = qHTS assay to identify small molecule agonists of H2AX - cell viability counter screen (AID 1224847; calls by dose curve; further: top concentration of the series differs between compounds; nearly all actives have a fitted effect of over 30% in size); settings: CHO-K1 viability, CellTiter-Glo luminescence, 3 h; series mostly up to 154 µM
How it was run: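 Quantitative HTS viability measurement: CHO-K1 wild-type cells in serum (10% FBS) medium, short 3 hr drug exposure at 37C with 0.76% DMSO, CellTiter-Glo luminescent detection.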

[5] = qHTS RealTime-Glo MT Cell Viability Assay in HepG2 cells - 24 hour (AID 1224867); settings: RealTime-Glo luminescence; series mostly up to 76.8 µM; further: nearly all actives have a fitted effect of over 50% in size
How it was run: (§1)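 HepG2 cells (600/well) were dispensed with RealTime-Glo reagents, incubated 5 h at 37 °C, then treated with compounds in DMSO for up to 40 h. Nonlytic NanoLuc luminescence reflecting viable cells was read at each stated time point.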

[6] = qHTS RealTime-Glo MT Cell Viability Assay in HEK293 cells - 32 hour (AID 1224868); settings: RealTime-Glo luminescence; series mostly up to 76.8 µM; further: top concentration of the series differs between compounds; nearly all actives have a fitted effect of over 50% in size
How it was run: (§2)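 HEK293 cells seeded with NanoLuc/prosubstrate reagent, rested 5 h at 37 C, then dosed and kept at 37 C up to 40 h. Nonlytic real-time luminescence from viable cells read at 0, 8, 16, 24, 32 and 40 h.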

[7] = A CellTox Green Cytotoxicity Assay to monitor cytotoxicity in HEK293 cells - 0 hour (AID 1224869); settings: CellTox Green fluorescence; series mostly up to 76.8 µM; further: nearly all actives have a fitted effect of over 50% in size
How it was run: (§3)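 Seeding of HEK293 cells together with cytotoxicity dye preceded a 5 h incubation at 37 C/5% CO2. Test compounds in DMSO were then added and fluorescence monitored across 40 h.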

[8] = qHTS RealTime-Glo MT Cell Viability Assay in HepG2 cells - 40 hour (AID 1224870); settings: RealTime-Glo luminescence; series mostly up to 76.8 µM; further: nearly all actives have a fitted effect of over 50% in size
How it was run: (§4)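 HepG2 cells (600/well) mixed with RealTime-Glo MT reagent, settled 5 h at 37 C/5% CO2 before compound addition. Nonlytic NanoLuc luminescence from viable-cell prosubstrate reduction read repeatedly during 40 h treatment at 37 C.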

[9] = A CellTox Green Cytotoxicity Assay to monitor cytotoxicity in HEK293 cells - 40 hour (AID 1224871); settings: CellTox Green fluorescence; series mostly up to 76.8 µM; further: nearly all actives have a fitted effect of over 45% in size
How it was run: as §3

[10] = qHTS RealTime-Glo MT Cell Viability Assay in HEK293 cells - 16 hour (AID 1224872); settings: RealTime-Glo luminescence; series mostly up to 76.8 µM
How it was run: as §2

[11] = qHTS RealTime-Glo MT Cell Viability Assay in HepG2 cells - 8 hour (AID 1224873); settings: RealTime-Glo luminescence; series mostly up to 76.8 µM; further: nearly all actives have a fitted effect of over 55% in size
How it was run: as §4

[12] = qHTS RealTime-Glo MT Cell Viability Assay in HEK293 cells - 40 hour (AID 1224874); settings: RealTime-Glo luminescence; max response: stronger effect = lower value; further: nearly all actives have a fitted effect of over 50% in size
How it was run: (§5)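 Tox21 screen in HEK293 using RealTime-Glo MT chemistry, with cells and reagent co-dispensed. Luminescence proportional to viable cell number was captured at intervals during 40 h compound exposure at 37 C.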

[13] = A CellTox Green Cytotoxicity Assay to monitor cytotoxicity in HEK293 cells - 24 hour (AID 1224875); settings: CellTox Green fluorescence; series mostly up to 76.8 µM; further: nearly all actives have a fitted effect of over 45% in size
How it was run: as §3

[14] = A CellTox Green Cytotoxicity Assay to monitor cytotoxicity in HepG2 cells - 16 hour (AID 1224876); settings: CellTox Green fluorescence; series mostly up to 76.8 µM; further: nearly all actives have a fitted effect of over 45% in size
How it was run: (§6)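 Nonlytic assay: viable cells exclude the dye, so fluorescence scales with cell death. HepG2 at 600 cells/well, compounds added after 5 h, signal read across 40 h.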

[15] = qHTS RealTime-Glo MT Cell Viability Assay in HepG2 cells - 32 hour (AID 1224877); settings: RealTime-Glo luminescence; series mostly up to 76.8 µM; further: nearly all actives have a fitted effect of over 55% in size
How it was run: as §1

[16] = A CellTox Green Cytotoxicity Assay to monitor cytotoxicity in HepG2 cells - 24 hour (AID 1224878); settings: CellTox Green fluorescence; series mostly up to 76.8 µM; further: nearly all actives have a fitted effect of over 45% in size
How it was run: as §6

[17] = A CellTox Green Cytotoxicity Assay to monitor cytotoxicity in HepG2 cells - 40 hour (AID 1224879); settings: CellTox Green fluorescence; series mostly up to 76.8 µM; further: nearly all actives have a fitted effect of over 40% in size
How it was run: as §6

[18] = qHTS RealTime-Glo MT Cell Viability Assay in HEK293 cells - 0 hour (AID 1224880); settings: RealTime-Glo luminescence; series mostly up to 76.8 µM
How it was run: as §5

[19] = qHTS assay to identify small molecule antagonists of the estrogen related receptor (ERR) signaling pathway from Tox21 library (AID 1224848); settings: ERR reporter cell line, luciferase antagonist mode, 18 h; series mostly up to 92.4 µM; further: nearly all actives have a fitted effect of over 50% in size
How it was run: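 ERR reporter cell line (from NTP) seeded 2,000 cells/well, rested 6 h at 37 C/5% CO2, then pin-dosed with compounds in DMSO. After 18 h at 37 C, ONE-Glo added; luminescence read after 30 min at room temperature.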

[20] = qHTS assay to identify small molecule agonists of the estrogen related receptor (ERR) signaling pathway from Tox21 library (AID 1224849; calls by dose curve; further: nearly all actives have a fitted effect of over 15% in size); settings: ERR reporter cell line, ONE-Glo luciferase, 18 h
How it was run: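 Six hours post-seeding at 37 C/5% CO2, ERR cells receive DMSO-solubilised compounds; after 18 h at 37 C, ONE-Glo reagent is applied and luminescence recorded.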
On the % scale 0 is the no-effect control and ±100 the full control effect.

CCCCC/C(C=O)=C\c1ccccc1
inactive: Potency [1] | Potency [2] | outcome [3] | Potency [4] | outcome [5] | Potency [6] | Potency [7] | outcome [8] | Potency [9] | Potency [10] | outcome [11] | max response [12] -12% and 4.41% and 0.735% | Potency [13] | Potency [14] | outcome [15] | Potency [16] | Potency [17] | Potency [18]

CCOCCO
inactive: Potency [1] | Potency [2] | outcome [3] | Potency [4] | outcome [5] | Potency [6] | Potency [7] | outcome [8] | Potency [9] | Potency [10] | outcome [11] | max response [12] 1.5% and 7.11% | Potency [13] | Potency [14] | outcome [15] | Potency [16] | Potency [17] | Potency [18]

Cc1c(N(C)CS(=O)(=O)O)c(=O)n(-c2ccccc2)n1C
inactive: Potency [1] | Potency [2] | outcome [3] | Potency [4] | outcome [5] | Potency [6] | Potency [7] | outcome [8] | Potency [9] | Potency [10] | outcome [11] | max response [12] -0.4% and 7.69% | Potency [13] | Potency [14] | outcome [15] | Potency [17] | Potency [18]

CC(=O)OC/C=C(C)/C=C/C=C(C)/C=C/C1=C(C)CCCC1(C)C
inactive: Potency [1] | Potency [2] | outcome [3] | Potency [4] | outcome [5] | Potency [6] | Potency [7] | outcome [8] | Potency [9] | Potency [10] | outcome [11] | max response [12] -17.8% and 3.29% and 17.2% | Potency [13] | Potency [14] | outcome [15] | Potency [16] | Potency [17] | Potency [18]

CCc1cc(C(N)=S)ccn1
inactive: Potency [1] | Potency [2] | Potency [4] | outcome [5] | Potency [6] | Potency [7] | outcome [8] | Potency [9] | Potency [10] | outcome [11] | max response [12] 1.51% and 1.72% and 1.47% | Potency [13] | Potency [14] | outcome [15] | Potency [17] | Potency [18]

c1ccc2[nH]c(-c3cscn3)nc2c1
inactive: Potency [1] | Potency [2] | outcome [3] | Potency [4] | outcome [5] | Potency [6] | Potency [7] | outcome [8] | Potency [9] | outcome [11] | max response [12] -21.8% | Potency [13] | Potency [14] | outcome [15] | Potency [17] | Potency [18]

CC(C)Cc1ccc(C(C)C(=O)O)cc1 (centres undefined)
inactive: Potency [1] | Potency [2] | Potency [4] | Potency [19] | activity change, positive = activation ([20]; at 42.5 µM (top of the series)) 3.45% | activity change, positive = activation ([20]; at 92.4 µM (top of the series)) -6.89% and 1.38% | outcome [5] | Potency [6] | Potency [7] | outcome [8] | Potency [9] | Potency [10] | outcome [11] | max response [12] 5.92% and 7.46% and 3.63% | Potency [13] | Potency [14] | outcome [15] | Potency [16] | Potency [17] | Potency [18]

CC1=C(/C=C/C(C)=C/C=C/C(C)=C/C(=O)O)C(C)(C)CCC1
active: Potency [1] 49 µM
inactive: Potency [2] | Potency [4] | outcome [5] | Potency [6] | Potency [7] | outcome [8] | Potency [9] | Potency [10] | outcome [11] | max response [12] -20% and -18.8% and -12.7% | Potency [13] | Potency [14] | outcome [15] | Potency [16] | Potency [17] | Potency [18]

Cn1cnc2c1c(=O)[nH]c(=O)n2C
inactive: Potency [1] | Potency [2] | Potency [4] | outcome [5] | Potency [6] | Potency [7] | outcome [8] | Potency [9] | Potency [10] | outcome [11] | max response [12] 8.97% and 7.21% | Potency [13] | Potency [14] | outcome [15] | Potency [17] | Potency [18]

Cc1cnc(NC(=O)C2=C(O)c3ccccc3S(=O)(=O)N2C)s1
inactive: Potency [1] | Potency [2] | Potency [4] | outcome [5] | Potency [6] | Potency [7] | outcome [8] | Potency [9] | Potency [10] | outcome [11] | max response [12] 6.82% and -5.33% and 4.88% | Potency [13] | Potency [14] | outcome [15] | Potency [17] | Potency [18]

CC(C)=CCC/C(C)=C/CO
inactive: Potency [1] | Potency [2] | Potency [4] | outcome [5] | Potency [6] | Potency [7] | outcome [8] | Potency [9] | Potency [10] | outcome [11] | max response [12] 7.58% and 13.8% and -0.309% | Potency [13] | Potency [14] | outcome [15] | Potency [16] | Potency [17] | Potency [18]
